Reference: PubChem BioAssay (NCATS)
This is one part of the list. Results filed as inconclusive are left out. Values without a mark were called inactive. Calls follow the shape of the dose curve; as a rule, active = well fitted inhibition curve with a large enough effect; inconclusive = small, poorly fitted or top-dose-only effect; inactive = no such curve, though single readings can be large or run the other way.

Target: Endonuclease 4 (Escherichia coli (strain K12)) (UniProt P0A6C1)
Test: Counterscreen for APE1 Inhibitors: qHTS Assay for Inhibitors of Endonuclease IV (AID 2565);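 also: plate controls were uninhibited enzyme wells for no effect and no enzyme buffer wells for full effect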
Conditions: E. coli Endo IV, fluorogenic AP-site DNA cleavage; series mostly up to 27.1 µM; activity change, negative = inhibition: at the top concentration
Excerpt: Assay Provider: David M. Wilson, III, National Institute on Aging, NIH
Screening Center PI: Austin, C.P.
Screening Center: NIH Chemical Genomics Center [NCGC]
Escherichia coli endonuclease IV (Endo IV) is the key member of the AP endonuclease superfamily that catalyzes the cleavage of damaged DNA backbone immediately 5' of an AP site. E. coli EndoIV has the same functional activities as human APE1 but has no sequence or structural homology to the human protein. Herein, we utilize E. coli EndoIV to counter screen compound libraries as part of a high-throughput campaign for APE1 inhibitor identification. A concentration-response screen of the LOPAC1280 collection was performed under experimental conditions identical to those used in the APE1 screen.
Inhibition of APE1 activity was screened by utilizing double-stranded short substrate containing tetrahydrofuran (THF) abasic site labeled with rhodamine-type fluorophore (TAMRA) at the 5'-end and with non-fluorescent Black Hole Quencher-2 (BHQ-2) at the opposing 3'-end. An increase in the fluorescence intensity due to incision of the abasic site by APE1 was used to measure the enzyme activity.
Buffer: 50 mM Tris-HCl (pH 7.5) containing 50mM NaCl, 2 mM MgCl2, 1 mM DTT and 0.01% Tween-20.
Buffer in columns 3 and 4 as negative control (no enzyme).
Substrate: 50 nM final concentration of TAMRA/BHQ-2 substrate dispensed throughout the plate.
Enzyme: 2 nM E. coli EndoIV final concentration in columns 1, 2, 5-48. Column 1 is neutral (100% activity).
Control: Pintool transfer of control inhibitor NSC-13755 to column 2 of all assay plates. Two-fold, 16 pt dilution in duplicate to produce final concentrations in the 5.75 uM - 0.175 nM range.
Three uL of enzyme were dispensed to 1536-well Greiner black solid bottom plates. Compounds (23 nL) were transferred via Kalypsys pintool. The plates were incubated for 15 min at room temperature, and then 1 uL of substrate solution was added to start the reaction. The plates were immediately transferred into ViewLux High-throughput CCD imager (Perkin-Elmer) in order to measure the reaction progress in kinetic mode (three reads every 60 seconds) using 525 nm excitation and 598 nm emission fluorescence protocol. The fluorescence intensity difference between the third and the first time points was used to compute reaction progress.

SMILES | activity change, negative = inhibition
CC(C)(C)C(=O)OCc1nc(-c2ccc(O)c(O)c2)cs1 | 53.7%
O=C(Cc1ccc(S(=O)(=O)N2CCOCC2)s1)NCCC(c1ccccc1)c1ccccc1 | -9.69%
Cc1ccc(-c2nc(SCC(=O)Nc3ccccc3OC(F)F)c3c(C)c(C(=O)O)sc3n2)cc1 | -10.8%
O=C(CN1CCN(S(=O)(=O)/C=C/c2ccccc2)CC1)NC(=O)NCc1ccco1 | -5.66%
COc1cc([C@H](Cc2ccccc2)NC(C)=O)oc(=O)c1 | 5.9%
O=c1nc2s/c(=C\c3ccco3)c(=O)n2nc1Cc1ccccc1 | -1.5%
C=CCn1c(=S)[nH]c2scc(-c3ccco3)c2c1=O | 13.8%
N/C(=N\OC(=O)Nc1ccccc1)c1ccno1 | 4.76%
N#Cc1ccccc1CN1C(=O)S/C(=C/c2cccn2-c2cccc(C(=O)O)c2)C1=O | 14.2%
Cc1cc(C)c2nc(-c3ccco3)cc(C(=O)O)c2c1 | 6.27%
Cc1ccc(Cc2cnc(N)s2)o1 | 8.03%
